Bioassay records deposited in PubChem BioAssay by National Center for Advancing Translational Sciences (NCATS).
TGFb inhibitor = blocks TGF-b signaling; HepG2 CAGA-GFP TGF-b/SMAD3 reporter, GFP fluorescence, 18 h; TGF-beta stimulated, 500 pg/mL final; Potency, µM (top dose mostly 46.1 µM), actives largely listed as inhibitors; hit rate 1.2% among 410,000; further: nearly all actives have a fitted effect of over 65% in size
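Inhibition was scored as loss of TGF-beta-induced (500 pg/mL final, 18 hours, 37 degrees C) GFP in HEPG2 cells carrying a CAGA-GFP reporter, in DMEM with 1% FBS. Well GFP was summed per cell; Activity was normalised to unstimulated and stimulated DMSO wells, then concentration-response fitting.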
ATXN viability = viability counter-screen for ATXN expression inhibitors | S2 cells (HEK-293 line with an ATXN2-luciferase reporter) viability, CellTiter-Fluor protease fluorescence, 24 h | Potency, µM (highest dose often 56.7 µM), actives largely listed as cytotoxic | hit rate 0.49% among 400,000; further: nearly all actives have a fitted effect of over 40% in size
HepG2 viability = counter-screen for TGF-b inhibitors: cytotoxicity in HepG2 cells; HepG2 CAGA-GFP viability, ATP luminescence, 18 h; AID 588856; hit rate 0.76% among 410,000; Potency, µM (series often up to 46.1 µM), hits mostly cytotoxic
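CellTiter-Glo luminescence gave cytotoxicity after 18 hours at 37 degrees C. The cells were HepG2 CAGA-GFP in 1% FBS DMEM, stimulated with 500 pg/mL TGF-beta after compound addition. %Activity was normalised to no-cell wells (complete cell-killing) and DMSO (no toxicity), and curves were fitted and classified.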
ATXN2 expr inh = inhibitors of ATXN2 expression | Potency, µM (doses to about 57 µM), usual class: inhibitors | HEK-293 ATXN2-luciferase reporter, luminescence, 24 h | hit rate 0.72% among 360,000; further: nearly all actives have a fitted effect of over 55% in size
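ATXN2-luciferase reporter cells (luciferase flanked by upstream and downstream ATXN2 gene portions) were treated 24 h at 37 °C with compounds at up to 57 uM. SteadyGlo luminescence gave expression; GF-AFC fluorescence gave viability.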
A number is an active result; . = inactive; ? = inconclusive; / = no result given. Shown are actives, neighbours in structure and some others; about 2.3% of the full set was active somewhere. The call rests on the fitted dose curve; in most records, active means well fitted curve in the direction sought with a large enough effect; inconclusive means small, poorly fitted or top-dose-only effect, or another doubt; inactive means no such curve, though single readings can be large; an effect the other way counts as inactive or inconclusive.

SMILES | TGFb inhibitor | ATXN viability | HepG2 viability | ATXN2 expr inh
C=CCN1C(=O)/C(=C\C=C2\N(C)c3ccccc3C2(C)C)SC1=S | . | ? | . | .
CC(C)N1C/C(=C/c2ccsc2)C(=O)/C(=C/c2ccsc2)C1 | 7.9µM | / | . | ?
Cc1ccc(F)c(NC(=O)/C(C#N)=C(\O)c2ccc(C(C)(C)C)cc2)c1 | 12.6µM | . | 12.6µM | /
COc1ccc(Cn2c(O)c(C=Nc3ccccc3C(=O)O)c3ccccc3c2=O)cc1 | . | ? | . | .
Cc1ccc(Nc2nc(N)nc(CN3CCN(Cc4ccc5c(c4)OCO5)CC3)n2)cc1Cl | . | . | 11µM | .
O=C(Nc1nc2c(s1)CN(Cc1ccccc1)CC2)C1CCC1 | . | / | 11µM | .
CC(=O)Nc1ccc(S(=O)(=O)NC2=C(N3CCN(C)CC3)C(=O)c3ccccc3C2=O)cc1 | ? | 14µM | . | /
Cc1ccc(Sc2ncccc2[N+](=O)[O-])cc1 | . | . | . | .
COc1ccc(C(=O)Nc2ccc(C(=O)Nc3cccc(C)c3)cc2)cc1 | . | 10µM | . | ?
O=C(c1ccccc1)N1N=C(C(F)(F)F)CC1(O)c1ccccc1O (centres undefined) | 8.91µM | ? | 7.08µM | /
CN(C)c1ccc(CC2CCc3ccccc32)cc1 (centres undefined) | . | / | . | /
CCN(CC)Cc1cc(Nc2c3ccccc3nc3c4ccccc4n(C)c23)cc(CN(CC)CC)c1O | . | 32µM | . | 20µM
COc1ccc(-n2nc3c(N4CCC(C(=O)NCCc5ccccc5C)CC4)nnc(C)c3c2C)cc1 | . | ? | . | ?
COc1ccc(-c2nc3ccccc3[nH]2)cc1 | . | . | 7.9µM | .
CC(C)=CCc1cc([C@@H]2COc3c(ccc4c3C=CC(C)(C)O4)C2)c(O)cc1O | 14µM | / | 16µM | ?
Cc1cc(C)nc(NC(=S)NC(=O)c2ccccc2F)n1 | . | . | . | .
C=C1C=C(C(F)F)n2ncc(C(=O)N3CCN(c4ccccn4)CC3)c2N1 | . | / | . | /
CN(C)c1ccc(/C=C/c2c[n+](C)cc3ccccc23)cc1 | 13µM | / | . | /
Cc1cc2c3c(c1C)C1(C(=O)N3C(C)(C)CC2C)C(C#N)=C(N)Oc2cc(O)ccc21 (centres undefined) | ? | 22.4µM | . | ?
Cc1cc(C(=O)CN2C(=O)c3ccccc3S2(=O)=O)c(C)n1CC1CCCO1 (centres undefined) | . | ? | . | 0.501µM
CCCCN(CCC(=O)O)c1ccc(/C=C/c2ccnc3ccccc23)cc1 | ? | / | 5.6µM | /
CC[C@@H]1CC=C[C@H]2[C@H]1C(=O)N(Cc1ccccc1)[C@H]2c1ccc(C(F)(F)F)cc1 | ? | ? | . | .
COc1ccc(-c2sc(Nc3ccccc3)n[n+]2-c2ccc(F)cc2)cc1Br | . | ? | . | .
Cc1c([N+](=O)[O-])cnc(Sc2ccccc2)c1[N+](=O)[O-] | 12.6µM | 14.1µM | 20µM | /
COc1ccc(Nc2nccc(-c3ccc(C#N)cc3)n2)cc1 | . | . | . | .
SMILES | TGFb inhibitor | ATXN viability | HepG2 viability | ATXN2 expr inh
c1coc(-c2nc3cc4ccccc4cc3nc2-c2ccco2)c1 | ? | / | . | /
CCOc1ccc2[nH]c3c(N4CCN(c5ccccn5)CC4)ncnc3c2c1 | . | . | . | ?
CCOC(=O)c1cocc1C(=O)O | ? | . | 1.58µM | .
Cc1ccc2nc(NCCc3ccc(Cl)cc3)c3nncn3c2c1 | . | . | . | .
CCOC(=O)c1c(NC(=O)Nc2ccc(Cl)cc2)sc(C)c1C | . | ? | . | ?
Cc1cc(/C=N/n2cnnc2)c(C)n1-c1ccc(OCc2ccc(Cl)cc2Cl)cc1 | 8.9µM | . | . | 16µM
COCCN(C)C(=O)c1cnn(-c2nccc(-c3cc(C)sc3C)n2)c1C | / | . | / | /
COCCN(C)C(=O)c1cnn(-c2ncc3c(n2)-c2ccccc2CC3)c1C | / | . | / | /
CCc1nc(NCCCn2ccnc2)c2oc3ccccc3c2n1 | . | . | . | .
Cc1cc(C)nc(-n2nc(C)cc2NC(=O)CN2CCCC2)n1 | . | . | . | /
CSc1ccc(/C=C/C(=O)c2ccc(NC(=O)Cc3ccccc3)cc2)cc1 | . | . | . | .
Cc1cccc(Nc2nc(-c3cccs3)cs2)n1 | 12.6µM | . | . | .
CCn1c(COc2cccc(C)c2C)nnc1SCC(=O)N1CCN(c2ccc(OC)cc2)CC1 | . | . | . | .
COc1ccc(CC(N)c2csc(Nc3cc(NCc4ccco4)ncn3)n2)cc1 (centres undefined) | ? | ? | 11µM | ?
COc1cc(=O)n2c(c1C(=O)N(C)Cc1nonc1C)CCN(Cc1ccsc1)CC2 | / | . | / | /
O=C(O)c1ccc(-c2cc3cccnc3c(-c3ccc4nonc4c3)n2)cc1 | / | / | / | .
COc1ccc(C(=O)CN2C(=O)c3ccccc3S2(=O)=O)cc1 | . | . | . | 0.501µM
O=C(Nc1ccccc1O)c1c(O)c2c([nH]c1=O)CCCC2 | 12.6µM | ? | . | .
CN(c1cccc(NC(=O)CN(c2ccc(C34CC5CC(CC(C5)C3)C4)cc2)S(C)(=O)=O)c1)S(C)(=O)=O | 11µM | ? | . | ?
CC1CCN(S(=O)(=O)c2ccc3c(c2)C(=NO)c2cc(S(=O)(=O)N4CCC(C)CC4)ccc2-3)CC1 | 8.9µM | 3.2µM | 1.3µM | 3.5µM
C[C@@H](O[C@H]1OCCN(Cc2n[nH]c(=O)[nH]2)[C@@H]1c1ccc(F)cc1)c1cc(C(F)(F)F)cc(C(F)(F)F)c1 | / | 31.6µM | / | ?
CC(C)c1ccc(NC(=O)CSC2=Nc3ccccc3C3=NC(CC(=O)NC4CCCCC4)C(=O)N23)cc1 (centres undefined) | ? | / | 13µM | /
CC1(C)CC(=O)C2=C(C1)c1c(ccc3ccccc13)NC2c1ccc(Br)o1 (centres undefined) | . | ? | 20µM | .
CC[n+]1c(/C=C2/C=C(C)CC(C)C2)sc2ccccc21 (centres undefined) | . | . | . | .
Cc1ccc(NC(=O)C2=CCN(S(=O)(=O)c3ccc(F)cc3)CC2)cc1 | . | . | . | .
SMILES | TGFb inhibitor | ATXN viability | HepG2 viability | ATXN2 expr inh
O=C1CCN(CCc2ccccc2)CCN1C(CSc1ccc(Br)cc1)c1ccccc1 (centres undefined) | . | / | . | /
c1ccc(-c2nc(NCCCn3ccnc3)c3oc4ccccc4c3n2)cc1 | ? | ? | 20µM | ?
Cc1ccc(CN2CCOc3ccc(CN4CCC(Oc5cccnc5)CC4)cc3C2)o1 | / | . | / | /
CN(C)S(=O)(=O)c1cccc(NC(=O)COc2ccc(C(=O)c3ccccc3)cc2)c1 | . | . | 22µM | .
O=C1C(=Cc2ccccc2[N+](=O)[O-])Cc2ccccc21 | 13µM | ? | 18µM | /
COc1ccc(-c2cc(NC=O)c3ncc(-c4ccc(OC)c(OC)c4)n3c2)c(OC)c1 | ? | ? | . | .
Cc1ccnn1CC(=O)N/N=C/c1cccs1 | . | . | . | .
CCN1CCN(C2=C(NS(=O)(=O)c3ccc(C)cc3)C(=O)c3ccccc3C2=O)CC1 | 13µM | ? | 11µM | ?
CC1=CC(=O)C(C(C)C)=C/C1=N/OS(=O)(=O)c1ccccc1 | 5µM | 3.2µM | . | /
CCN(CC)CCOC(=O)c1ccc(Nc2c3c(nc4ccccc24)CCC3)cc1 | ? | 20µM | . | ?
CCCOC(=O)c1cccc(Nc2nc(-c3cccnc3)nc3ccccc23)c1 | 17.8µM | / | 15.8µM | ?
c1ccc(-c2nc3ccccc3[nH]2)cc1 | . | . | . | .
